Each structure is given as a SMILES string. Compounds without any hit were thinned out: in the full panel of roughly 83,000, 20% have a hit.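 96-well plates, one dose, 48 hours. Percent growth reported; active if below 10.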 Unmarked numbers belong to inactive results. Calls of active or inactive are those of the source.

Common to all, as to experiment: NCI-60 one-dose screen, 48 h (100 = growth as untreated, 0 = no growth, -100 = all killed)
Settings in all cases: 10 µM unless noted

The subject of experiment [1] is SK-MEL-2 melanoma.
Experiment [2] relates to EKVX NSCLC.
Experiment [3] has as its system SN12C renal.
Experiment [4] concerns UO-31 renal.
Experiment [5] deals with TK-10 renal.
For experiment [6], the system named is ACHN renal.
The subject of experiment [7] is CAKI-1 renal.
The subject of experiment [8] is A498 renal.
The test system of experiment [9] is CCRF-CEM leukemia.
Experiment [10] concerns MOLT-4 leukemia.
In experiment [11] the test system is RPMI-8226 leukemia.
The subject of experiment [12] is OVCAR-8 ovarian.
Experiment [13] concerns OVCAR-5 ovarian.
Experiment [14] deals with OVCAR-4 ovarian.
The subject of experiment [15] is SK-OV-3 ovarian.
The test system of experiment [16] is IGROV1 ovarian.
In experiment [17] the test system is OVCAR-3 ovarian.
In experiment [18] the test system is HS 578T breast.
The subject of experiment [19] is NCI/ADR-RES ovarian.
The test system of experiment [20] is SR leukemia.

On to `C=CC(=O)Nc1cccc(-c2nc(SC)nc(NCCc3ccc(OC)c(OC)c3)c2C#N)c1`, for which the growth was 65.7% in experiment [1]; 43.8% in experiment [2]; 47.6% in experiment [3]; 45.1% in [4]; 82.4% in experiment [5]; 35.7% in experiment [6]. In addition, the growth was 52.8% in [7]; 18.5% in experiment [8]; 26.3% in experiment [9]; 2.39% (active) in experiment [10]; 9.33% (active) in [11]; 30.7% in [12]. For the same molecule, the growth in [13] was 91.7%; in experiment [14], 19.4%; in experiment [15] it was 89.3%; in experiment [16], 65.7%; in [17] it was 53.6%; in experiment [18] it was 71.1%. Further, the growth in experiment [19] was 23.7%.
Turning to `O=C(/C=C/c1cc(CN2CCOCC2)c(O)c2ncccc12)c1cc(CN2CCOCC2)c(O)c2ncccc12`, the growth in experiment [1] is 20.7%; in experiment [2], 23.5%; in experiment [3] it was 26.1%; in [4], 11.1%; in experiment [5], 22.1%; in [6], 9.19% (active). The growth in experiment [7] was 14.1%; in experiment [8], 32.4%; in [9], 26.9%; in experiment [10] it was 31.1%; in experiment [20] it was 8.01% (active); in [11] it was 6.02% (active). In addition, the growth in experiment [12] was 15.2%; in experiment [14], 30.3%; in experiment [15], -21.8% (active); in experiment [16], 15.4%; in experiment [17], 23.6%; in experiment [18] it was 27.1%. Further, in [19], the growth is 21.4%.
For the molecule `CC1=NN(c2nc(-c3ccc(Cl)cc3)c(C#N)c(N3CCOCC3)n2)C(=O)C1`, the growth in [1] is 87.1%; in [2] it was 88.8%; in experiment [3] it was 88.5%; in experiment [4], 71.9%; in [5], 117%; in experiment [6] it was 73.6%. For the same molecule, the growth was 70.1% in [7]; 58% in experiment [8]; 85.9% in [9]; 92.1% in experiment [10]; 57.1% in [11]; 99.3% in experiment [12]. In addition, the growth was 97.3% in experiment [13]; 51.5% in experiment [14]; 86.6% in experiment [15]; 81% in [16]; 50.2% in [17]; 54.6% in experiment [18]. In addition, the growth in experiment [19] was 96.1%.
Turning to `C=C(C)[C@@H]1CC[C@]2(C(=O)OC)CC[C@]3(C)[C@H](CC[C@@H]4[C@@]5(C)C/C(=C/c6ccc(OC)cc6)C(=O)C(C)(C)[C@@H]5CC[C@]43C)[C@@H]12`, the growth in [1] was 104%; in experiment [2], 84.7%; in [3], 84.9%; in experiment [4], 79.7%; in [5], 107%; in experiment [6], 90.5%. Moreover, the growth in experiment [7] is 90.5%; in experiment [8], 93.7%; in experiment [9], 58.8%; in [10] it was 58.3%; in experiment [11] it was 54.8%; in experiment [12], 102%. The growth is 93.4% in [13]; 85.8% in [14]; 102% in experiment [15]; 100% in experiment [16]; 86.7% in [17]; 94.9% in [18]. In addition, in [19], the growth was 93.2%.
For `O=C1/C(=C/C(Cl)=C/c2ccccc2)SC(=S)N1CCc1ccc(O)cc1`, the growth in [1] is 12.8%; in experiment [2] it was 11%; in experiment [3], 6.85% (active); in experiment [4] it was -84.5% (active); in experiment [5] it was 16.8%; in experiment [6] it was -73.4% (active). Also, the growth in experiment [7] is -15.7% (active); in experiment [8], -0.593% (active); in experiment [9], 9.68% (active); in experiment [10] it was 9.33% (active); in experiment [20] it was 13.3%; in experiment [11] it was 2.88% (active). Also, the growth in experiment [12] is 16.7%; in experiment [15], 34.8%; in experiment [16], -36.6% (active); in experiment [17], -7.98% (active); in experiment [18], 37.5%; in [19], 9.23% (active).
With `COc1ccc(CCNc2nc(SC)nc(-c3cccc([N+](=O)[O-])c3)c2C#N)cc1OC`, the growth in experiment [1] is 98.6%; in [2] it was 80.5%; in experiment [3], 84%; in [4], 84.8%; in [5], 112%; in experiment [6] it was 72%. The growth in [7] is 78%; in experiment [8], 94.8%; in experiment [9] it was 98.7%; in [10], 95%; in experiment [11], 82.6%; in experiment [12], 61.6%. Also, the growth in [13] is 87.5%; in experiment [14], 5.9% (active); in [15], 72.7%; in experiment [16] it was 95.4%; in [17] it was 102%; in experiment [18] it was 68.3%. In addition, the growth in experiment [19] is 68.4%.
Consider `CSc1nc(NCCN2CCOCC2)c(C#N)c(-c2cccc([N+](=O)[O-])c2)n1`, for which the growth in [1] is 109%; in [2], 87.3%; in experiment [3], 95.7%; in experiment [4] it was 82.5%; in [5] it was 135%; in experiment [6], 93.7%. The growth in experiment [7] is 86.4%; in [8], 55.7%; in experiment [9] it was 102%; in experiment [10], 98%; in experiment [11] it was 100%; in experiment [12], 97.4%. Moreover, the growth was 96.2% in experiment [13]; 87.3% in [14]; 97.8% in experiment [15]; 94.9% in experiment [16]; 109% in experiment [17]; 97.9% in experiment [18]. In addition, the growth in experiment [19] was 95.7%.
Take `O=C(COc1ccc(/C=C2\CSc3ccccc3C2=O)cc1)Nc1nccs1`: the growth is 83.5% in [1]; 129% in [2]; 95.2% in experiment [3]; 75.7% in experiment [4]; 85.5% in [5]; 104% in [6]. Also, the growth was 87.5% in [7]; 159% in experiment [8]; -66.1% (active) in experiment [9]; -30% (active) in [10]; -11% (active) in experiment [11]; 79.4% in experiment [12]. Further, the growth in [13] was 92.6%; in [14] it was 104%; in experiment [15], 127%; in experiment [16], -51.8% (active); in experiment [17] it was 87.5%; in experiment [18], 135%. Also, the growth in [19] was 80.1%.

The values are drawn from PubChem BioAssay (NCI).
